Consider 17 sequences from publication PMC8384837, “Expanding the binding specificity for RNA recognition by a PUF domain”.

Common to all, as to assay: yeast three-hybrid, YBZ-1, SC-Leu-His + 0.5 mM 3-AT, 4 days
What all share (details): tags: N-Gal4 AD-HA kept; label: inside an RPR1-promoter hybrid RNA with tandem MS2 sites; ssRNA

In assay [1] the target is PUM1 PUF domain R3-FYA (Homo sapiens, UniProt Q14671 828-1176, C935F;R936Y;Q939A). In short, it runs like this:
(§1)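 Each repeat of the Pumilio-1 PUF domain was randomized at its three base-contacting residues, and these libraries were co-expressed from a centromeric plasmid with matching RNA elements in strain YBZ-1. After four days on SC-Leu (input) or SC-Leu-His + 0.5 mM 3-AT (selection), the repeat regions were PCR-amplified and Illumina-sequenced. The interaction score compares variant frequency between input and selection as a log change, computed in log2 with a pseudocount of 1 for absent variants.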

Assay [2] has as its target PUM1 PUF domain R4-PWV (Homo sapiens, UniProt Q14671 828-1176, N971P;H972W;Q975V). Summed up:
as §1

The target in assay [3] is PUM1 PUF domain R4-APG (Homo sapiens, UniProt Q14671 828-1176, N971A;H972P;Q975G). In short, it runs like this:
as §1

Assay [4] deals with PUM1 PUF domain R1-KRT (Homo sapiens, UniProt Q14671 828-1176, S863K;Q867T). Summed up: as §1
Assay [5] addresses PUM1 PUF domain R2-AWD (Homo sapiens, UniProt Q14671 828-1176, N899A;Y900W;Q903D). Summed up: as §1
For assay [6], the target named is PUM1 PUF domain R2-SWP (Homo sapiens, UniProt Q14671 828-1176, N899S;Y900W;Q903P). Summed up:
as §1

In assay [7] the target is PUM1 PUF domain R5-EYG (Homo sapiens, UniProt Q14671 828-1176, C1007E;R1008Y;Q1011G). In short, it runs like this:
as §1

Assay [8] concerns the target PUM1 PUF domain R5-RDG (Homo sapiens, UniProt Q14671 828-1176, C1007R;R1008D;Q1011G). In short, it runs like this: as §1
In assay [9] the target is PUM1 PUF domain R1-IRR (Homo sapiens, UniProt Q14671 828-1176, S863I;Q867R). Summed up:
as §1

Assay [10] deals with PUM1 PUF domain R3-TTE (Homo sapiens, UniProt Q14671 828-1176, C935T;R936T;Q939E). Summed up:
as §1

In assay [11] the target is PUM1 PUF domain R3-IWM (Homo sapiens, UniProt Q14671 828-1176, C935I;R936W;Q939M). Summed up:
as §1

Assay [12] concerns the target T1, PUM1 PUF domain R6-AFE (Homo sapiens, UniProt Q14671 828-1176, N1043A;Y1044F;Q1047E).
T1 sequence: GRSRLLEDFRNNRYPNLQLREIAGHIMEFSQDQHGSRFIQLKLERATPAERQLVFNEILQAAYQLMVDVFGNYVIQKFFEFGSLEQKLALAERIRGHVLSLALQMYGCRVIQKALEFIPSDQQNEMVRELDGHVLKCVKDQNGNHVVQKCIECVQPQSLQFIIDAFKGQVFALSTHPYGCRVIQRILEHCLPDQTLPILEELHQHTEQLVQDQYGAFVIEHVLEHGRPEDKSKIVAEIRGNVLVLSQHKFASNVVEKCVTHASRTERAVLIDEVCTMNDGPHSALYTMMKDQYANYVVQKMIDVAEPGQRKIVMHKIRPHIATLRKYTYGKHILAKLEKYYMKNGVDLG
In short, it runs like this: as §1

Assay [13] has as its target PUM1 PUF domain R5-KNW (Homo sapiens, UniProt Q14671 828-1176, C1007K;R1008N;Q1011W). Summed up:
as §1

For assay [14], the target named is PUM1 PUF domain R5-RGM (Homo sapiens, UniProt Q14671 828-1176, C1007R;R1008G;Q1011M). Summed up:
as §1

The target in assay [15] is PUM1 PUF domain R8-KKP (Homo sapiens, UniProt Q14671 828-1176, N1122K;Y1123K;Q1126P). Summed up: as §1
The target of assay [16] is T2, PUM1 PUF domain R6-LWM (Homo sapiens, UniProt Q14671 828-1176, N1043L;Y1044W;Q1047M).
T2 sequence: T1 sequence with A216L, F217W, E220M
Summed up:
as §1

Assay [17] addresses T3, PUM1 PUF domain R6-NHW (Homo sapiens, UniProt Q14671 828-1176, Y1044H;Q1047W).
T3 sequence: T1 sequence with A216N, F217H, E220W
Summed up: as §1

In assay [18] the target is PUM1 PUF domain R8-RHM (Homo sapiens, UniProt Q14671 828-1176, N1122R;Y1123H;Q1126M). In short, it runs like this:
as §1

Assay [19] has as its target PUM1 PUF domain R5-PRQ (Homo sapiens, UniProt Q14671 828-1176, C1007P). Summed up:
as §1

For assay [20], the target named is PUM1 PUF domain R7-KHR (Homo sapiens, UniProt Q14671 828-1176, S1079K;N1080H;E1083R). In short, it runs like this: as §1

Residue numbers refer to the chain shown, from its start.

Consider “GGCUAGAACUAGUGGAUCCCCCGGCGCCCGGCGGCUCGAGCCCGGGUAAGUGUAAUUAGUCUGCAUGCCGCCGGGCGCCAUGCCUGCAGGUCGACUCUAGAAAACAUG”, for which, in assay [1], the binding signal was 4.01 log2 enrichment (interaction score). With “GGCUAGAACUAGUGGAUCCCCCGGCGCCCGGCGGCUCGAGCCCGGGUAAGUGUACAUAGUCUGCAUGCCGCCGGGCGCCAUGCCUGCAGGUCGACUCUAGAAAACAUG”, the binding signal was 5.39 log2 enrichment (interaction score) in assay [2] and 0.78 log2 enrichment (interaction score) in assay [3]. For “GGCUAGAACUAGUGGAUCCCCCGGCGCCCGGCGGCUCGAGCCCGGGUAAGUGUAAAUGGUCUGCAUGCCGCCGGGCGCCAUGCCUGCAGGUCGACUCUAGAAAACAUG”, the binding signal in assay [4] is 4.9 log2 enrichment (interaction score).

Consider “GGCUAGAACUAGUGGAUCCCCCGGCGCCCGGCGGCUCGAGCCCGGGUAAGUGUAAAAAGUCUGCAUGCCGCCGGGCGCCAUGCCUGCAGGUCGACUCUAGAAAACAUG”, for which the binding signal in assay [5] was 6.66 log2 enrichment (interaction score); in assay [6], 5.19 log2 enrichment (interaction score).

In the case of “GGCUAGAACUAGUGGAUCCCCCGGCGCCCGGCGGCUCGAGCCCGGGUAAGUGUGAAUAGUCUGCAUGCCGCCGGGCGCCAUGCCUGCAGGUCGACUCUAGAAAACAUG”, the figures for the binding signal in assay [7] and in assay [8] were 4.35 log2 enrichment (interaction score) and 2.49 log2 enrichment (interaction score), respectively. For the sequence “GGCUAGAACUAGUGGAUCCCCCGGCGCCCGGCGGCUCGAGCCCGGGUAAGUGUAUAUAGUCUGCAUGCCGCCGGGCGCCAUGCCUGCAGGUCGACUCUAGAAAACAUG”, the binding signal was 6.68 log2 enrichment (interaction score) in [2] and 4.91 log2 enrichment (interaction score) in [3]. With “GGCUAGAACUAGUGGAUCCCCCGGCGCCCGGCGGCUCGAGCCCGGGUAAGUGUAAAUCGUCUGCAUGCCGCCGGGCGCCAUGCCUGCAGGUCGACUCUAGAAAACAUG”, the binding signal in assay [9] was 2.25 log2 enrichment (interaction score). In the case of “GGCUAGAACUAGUGGAUCCCCCGGCGCCCGGCGGCUCGAGCCCGGGUAAGUGUAAGUAGUCUGCAUGCCGCCGGGCGCCAUGCCUGCAGGUCGACUCUAGAAAACAUG”, the results for the binding signal in assay [10] and in assay [11] were 5.3 log2 enrichment (interaction score) and 4.14 log2 enrichment (interaction score), respectively. As for “GGCUAGAACUAGUGGAUCCCCCGGCGCCCGGCGGCUCGAGCCCGGGUAAGUGGAAAUAGUCUGCAUGCCGCCGGGCGCCAUGCCUGCAGGUCGACUCUAGAAAACAUG”, the binding signal in assay [12] is 3.97 log2 enrichment (interaction score). As to “GGCUAGAACUAGUGGAUCCCCCGGCGCCCGGCGGCUCGAGCCCGGGUAAGUGUUAAUAGUCUGCAUGCCGCCGGGCGCCAUGCCUGCAGGUCGACUCUAGAAAACAUG”, the binding signal in assay [13] was 2.79 log2 enrichment (interaction score); in assay [14], 3.6 log2 enrichment (interaction score). Regarding “GGCUAGAACUAGUGGAUCCCCCGGCGCCCGGCGGCUCGAGCCCGGGUAAGCGUAAAUAGUCUGCAUGCCGCCGGGCGCCAUGCCUGCAGGUCGACUCUAGAAAACAUG”, in assay [15], the binding signal was 3.24 log2 enrichment (interaction score). For “GGCUAGAACUAGUGGAUCCCCCGGCGCCCGGCGGCUCGAGCCCGGGUAAGUGUAAAUUGUCUGCAUGCCGCCGGGCGCCAUGCCUGCAGGUCGACUCUAGAAAACAUG”, the binding signal in assay [9] is 2.12 log2 enrichment (interaction score). With “GGCUAGAACUAGUGGAUCCCCCGGCGCCCGGCGGCUCGAGCCCGGGUAAGUGUAAAGAGUCUGCAUGCCGCCGGGCGCCAUGCCUGCAGGUCGACUCUAGAAAACAUG”, the binding signal in assay [6] was 7.17 log2 enrichment (interaction score). “GGCUAGAACUAGUGGAUCCCCCGGCGCCCGGCGGCUCGAGCCCGGGUAAGUGUAAAUAGUCUGCAUGCCGCCGGGCGCCAUGCCUGCAGGUCGACUCUAGAAAACAUG”: the binding signal in assay [16] is 4.73 log2 enrichment (interaction score); in [17], 2.25 log2 enrichment (interaction score); in assay [2], 6 log2 enrichment (interaction score); in assay [3], 4.82 log2 enrichment (interaction score); in assay [18], 4.13 log2 enrichment (interaction score); in assay [19], 3.84 log2 enrichment (interaction score). Besides, in assay [12], the binding signal was 1.28 log2 enrichment (interaction score). With “GGCUAGAACUAGUGGAUCCCCCGGCGCCCGGCGGCUCGAGCCCGGGUAAGUCUAAAUAGUCUGCAUGCCGCCGGGCGCCAUGCCUGCAGGUCGACUCUAGAAAACAUG”, in assay [20], the binding signal is 5.64 log2 enrichment (interaction score). On to “GGCUAGAACUAGUGGAUCCCCCGGCGCCCGGCGGCUCGAGCCCGGGUAAGUGAAAAUAGUCUGCAUGCCGCCGGGCGCCAUGCCUGCAGGUCGACUCUAGAAAACAUG”, for which the binding signal in assay [12] was 3.96 log2 enrichment (interaction score). For the sequence “GGCUAGAACUAGUGGAUCCCCCGGCGCCCGGCGGCUCGAGCCCGGGUAAGUGUCAAUAGUCUGCAUGCCGCCGGGCGCCAUGCCUGCAGGUCGACUCUAGAAAACAUG”, in assay [14], the binding signal was 2.26 log2 enrichment (interaction score).
